CYP2C9 inh: blockers of cytochrome P450 2C9 activity – biochemical, luminescence, ADME assay, primary screen; P11712; AID 777, 2007; inhibition, % at 5 µM; 96,000 compounds, 20% hits; CYP2C9 Supersomes, luciferin-H conversion;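 active = blocking of liver enzyme CYP2C9 beyond about 50% at 5 µM, limit read from the data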
Target sequence (P11712 whole entry, looked up): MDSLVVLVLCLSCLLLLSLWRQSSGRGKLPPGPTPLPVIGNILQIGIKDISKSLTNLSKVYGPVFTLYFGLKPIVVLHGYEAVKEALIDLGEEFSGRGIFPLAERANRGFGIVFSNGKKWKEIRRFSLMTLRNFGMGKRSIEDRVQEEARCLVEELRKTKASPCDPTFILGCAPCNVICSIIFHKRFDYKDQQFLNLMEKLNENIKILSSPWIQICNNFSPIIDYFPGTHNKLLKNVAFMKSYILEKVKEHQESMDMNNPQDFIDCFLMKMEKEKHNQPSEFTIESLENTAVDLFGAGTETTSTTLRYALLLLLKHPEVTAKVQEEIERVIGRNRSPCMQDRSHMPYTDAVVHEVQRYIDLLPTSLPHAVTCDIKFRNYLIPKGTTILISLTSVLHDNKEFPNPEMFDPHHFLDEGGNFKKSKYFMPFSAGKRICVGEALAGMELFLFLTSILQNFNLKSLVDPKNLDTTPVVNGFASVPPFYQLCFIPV
PLK1 inh: human PLK1 kinase inhibitors, primary screen, biochemical, TR-FRET. AID 619, 2007. inhibition, % at 10 µM. 97,000 compounds, 0.53% hits. recombinant PLK1 kinase, TR-FRET peptide phosphorylation. Serine/threonine-protein kinase PLK1 (Homo sapiens), P53350;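 active = inhibition of 50% or more in the single-concentration screen; inactive = inhibition below 50%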;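 also: 0% = DMSO max control and 100% = H-89 dihydrochloride min control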
Plk1 PBD FP: Plk1 polo box domain binding inhibitors, primary screen, biochemical, fluorescence polarization. inhibition, %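 (tested at about 20 µM)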. 97,000 compounds, 0.13% hits. Plk1 PBD phosphopeptide binding. Serine/threonine-protein kinase PLK1 (Homo sapiens), P53350; in the data active = inhibition above about 34%, passing the limit was not always enough
CYP2C19 inh: blockers of cytochrome P450 2C19 activity – biochemical, luminescence, ADME assay, primary screen. AID 778, 2007. 96,000 compounds, 21% hits. P33261. inhibition, % at 5 µM. CYP2C19 Supersomes, luciferin-H EGE luminescence, 30 min;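 active = CYP2C19 inhibition above a set limit at 5 µM in the primary screen, cut at about 50% in these data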;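 also: plate controls were negative control wells for no effect and 2.5 mM tranylcypromine positive control for full effect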
CYP2C9 activ: human CYP2C9 activators, primary screen, biochemical, luminescence; Cytochrome P450 2C9 (Homo sapiens), P11712; recombinant CYP2C9, luciferin-H conversion; active compounds read high; factor 1 = untreated enzyme, 0 = blocked; activation factor at 5 µM; 96,000 compounds, 1.4% hits;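 active = activation factor of 2 or more for CYP2C9 at a 5 µM dose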;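 also: 0 = sulfaphenazole-blocked wells and 1 = vehicle-only wells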
CYP2C19 act: human CYP2C19 activators, primary screen, biochemical, luminescence. recombinant CYP2C19, luciferin-H EGE luminescence; active compounds read high; 0 = fully inhibited enzyme, 1 = untreated enzyme. activation factor at 5 µM. Cytochrome P450 2C19 (Homo sapiens), P33261. 96,000 tested, under 10 active;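 active = activation factor of at least 2 at 5 µM in the primary screen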;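 also: 0 = wells with 2.5 mM tranylcypromine and 1 = vehicle-only wells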
* marks the source's active call; other numbers are inactive results; / = not tested or not shown. Compounds with a hit are over-represented: about 28% of the library has one in this group of screens.

SMILES	CYP2C9 inh	PLK1 inh	Plk1 PBD FP	CYP2C19 inh	CYP2C9 activ	CYP2C19 act
CCOc1ccc(N(Cc2cc3cc(OC)ccc3[nH]c2=O)C(=O)C2CCCO2)cc1 (configuration not stated)	67.8*	16.7	-11.7	20.2	0.3	0.8
CCN(C(=O)c1cc2cc(OC)ccc2oc1=O)c1cccc(C)c1	51.3*	-10.3	2.1	56.1*	0.5	0.4
CC1CCc2c(sc(NC(=O)c3ccc(Cn4cc([N+](=O)[O-])cn4)o3)c2C#N)C1 (configuration not stated)	-9.0	-8.3	-5.8	-2.0	1.1	1
CC(Oc1ccc(Cl)cc1Cl)C(=O)Nc1ccc2oc(-c3ccncc3)nc2c1 (configuration not stated)	61.1*	-18.2	15.1	55.1*	0.4	0.4
Clc1ccc(CNC2CCCC2)cc1	18.9	-5.8	-18.0	78.4*	0.8	0.2
C=C(C)CSC1=C(C#N)C(c2ccccc2)CC(=O)N1 (configuration not stated)	/	-11.3	20.2	/	/	/
O=C(CN1C(=O)c2ccccc2C1=O)N1CCN(c2ccccn2)CC1	-1.3	-14.6	-2.6	1.6	1	1
CCC(Oc1ccccc1)C(=O)Nc1cc(C)on1 (configuration not stated)	46.2	-9.6	11.6	36.3	0.5	0.6
CN1C(=O)NC(NC(=O)c2ccco2)(C(F)(F)F)C1=O (configuration not stated)	-0.1	-10.0	-1.1	-1.9	1	1
CCCc1cc(Nc2cccc(OC)c2)n2ncnc2n1	33.9	-11.6	-6.1	55.3*	0.7	0.4
O=C(Cn1c(CN2CCCCC2)nc2ccccc2c1=O)NC1CCCCC1	/	6.7	8.2	/	/	/
CCOc1ccc2c(c1)-c1c(ssc1=S)C(C)(C)N2	71.6*	-13.2	-11.9	71.6*	0.3	0.3
COc1cc(CC(=O)NCc2ccc3c(c2)OCO3)cc(OC)c1OC	-11.3	2.7	0.3	74.3*	1.1	0.3
O=C(CCN1CCCC1)Nc1ccccc1	-6.1	-6.4	-19.5	0.1	1.1	1
COc1ccc(CCNC(=O)CN(C)S(=O)(=O)c2cccc3nsnc23)cc1OC	43.3	-1.7	-1.2	8.8	0.6	0.9
O=C(NCc1ccc2c(c1)OCO2)c1ccccn1	/	-18.0	-9.8	/	/	/
CN(C)c1ccc(-n2cc3c(=O)n(C)c(=O)n(C)c3c2)cc1	75.9*	-5.2	-7.6	46.2	0.2	0.5
COc1ccc(S(=O)(=O)N2CCCC(C(=O)NCc3ccncc3)C2)cc1 (configuration not stated)	99.0*	-6.3	-6.7	99.4*	0	0
COc1ccc(S(=O)(=O)N(CC(=O)NC(C)C)Cc2ccccc2)cc1	50.0*	0.6	15.5	51.9*	0.5	0.5
CCOC(=O)N1CCN(Cc2nc3c(c(=O)n(C)c(=O)n3C)n2CCCc2ccccc2)CC1	69.6*	-14.6	-4.4	35.0	0.3	0.7
Cc1ccccc1C(=O)N1CCC(C(=O)Nc2ccc3c(c2)OCCO3)CC1	-21.2	-1.6	20.6	4.3	1.2	1
Cc1ccc2[nH]cc(C(=O)CN3CCOCC3)c2c1	8.5	-5.6	4.5	17.1	0.9	0.8
COc1ccc(CCNC(=O)CSc2nnc(-c3ccc(F)cc3)o2)cc1OC	63.1*	-14.1	-7.1	45.7	0.4	0.5
Cc1ccccc1-c1nnn(CC(=O)N2CCN(S(=O)(=O)c3ccc(Cl)cc3)CC2)n1	19.5	-6.7	11.0	61.8*	0.8	0.4
CC(=O)Nc1ccc(S(=O)(=O)N2CCN(CC(O)COc3ccc4ccccc4c3)CC2)cc1 (configuration not stated)	87.4*	0.6	-20.2	87.0*	0.1	0.1
SMILES	CYP2C9 inh	PLK1 inh	Plk1 PBD FP	CYP2C19 inh	CYP2C9 activ	CYP2C19 act
CNC(=S)NNC(=O)Cc1ccc(OC)c(OC)c1	-20.5	-10.6	2.1	-20.3	1.2	1.2
N#CC1=C(SCC(=O)Nc2ccccc2)NC(=O)CC1c1ccco1 (configuration not stated)	/	-13.9	2.8	/	/	/
CCOc1ccc(CCNC(=O)C2CC(=O)N(C3CCCC3)C2)cc1OCC (configuration not stated)	16.5	-4.5	-2.3	-3.8	0.8	1
Cc1cc(Oc2ccccc2)nc(OCC#N)n1	1.9	-6.6	9.2	31.8	1	0.7
CCCCc1[nH]c(=O)c(C#N)c2c1CSC(C)(C)C2	36.7	2.3	-16.6	63.4*	0.6	0.4
COc1ccccc1N1CCN(C(=O)c2cc3sccc3n2C)CC1	-40.5	-4.1	-28.7	66.0*	1.4	0.3

Compound activity: PubChem, several laboratories
